# Experimental data from publication PMC4336329 (PLoS ONE, 2015).
# The whole screen tested about 310,000 compounds, of which about 14,000 (4.5%) showed an effect of 50% or more. Effects have a minus sign here. The full list was thinned out, with strong results kept by preference.
# Biological target: human ether-à-go-go-related gene (hERG) potassium channel (human, UniProt Q12809)
# Assay: primary screen, population patch clamp on CHO cells stably expressing hERG; higher = less effect of the substance
# 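Note: peak tail current of the secondary pulse compared with the same well before compound.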
# human ether-à-go-go-related gene (hERG) potassium channel, sequence (Q12809 whole entry, looked up): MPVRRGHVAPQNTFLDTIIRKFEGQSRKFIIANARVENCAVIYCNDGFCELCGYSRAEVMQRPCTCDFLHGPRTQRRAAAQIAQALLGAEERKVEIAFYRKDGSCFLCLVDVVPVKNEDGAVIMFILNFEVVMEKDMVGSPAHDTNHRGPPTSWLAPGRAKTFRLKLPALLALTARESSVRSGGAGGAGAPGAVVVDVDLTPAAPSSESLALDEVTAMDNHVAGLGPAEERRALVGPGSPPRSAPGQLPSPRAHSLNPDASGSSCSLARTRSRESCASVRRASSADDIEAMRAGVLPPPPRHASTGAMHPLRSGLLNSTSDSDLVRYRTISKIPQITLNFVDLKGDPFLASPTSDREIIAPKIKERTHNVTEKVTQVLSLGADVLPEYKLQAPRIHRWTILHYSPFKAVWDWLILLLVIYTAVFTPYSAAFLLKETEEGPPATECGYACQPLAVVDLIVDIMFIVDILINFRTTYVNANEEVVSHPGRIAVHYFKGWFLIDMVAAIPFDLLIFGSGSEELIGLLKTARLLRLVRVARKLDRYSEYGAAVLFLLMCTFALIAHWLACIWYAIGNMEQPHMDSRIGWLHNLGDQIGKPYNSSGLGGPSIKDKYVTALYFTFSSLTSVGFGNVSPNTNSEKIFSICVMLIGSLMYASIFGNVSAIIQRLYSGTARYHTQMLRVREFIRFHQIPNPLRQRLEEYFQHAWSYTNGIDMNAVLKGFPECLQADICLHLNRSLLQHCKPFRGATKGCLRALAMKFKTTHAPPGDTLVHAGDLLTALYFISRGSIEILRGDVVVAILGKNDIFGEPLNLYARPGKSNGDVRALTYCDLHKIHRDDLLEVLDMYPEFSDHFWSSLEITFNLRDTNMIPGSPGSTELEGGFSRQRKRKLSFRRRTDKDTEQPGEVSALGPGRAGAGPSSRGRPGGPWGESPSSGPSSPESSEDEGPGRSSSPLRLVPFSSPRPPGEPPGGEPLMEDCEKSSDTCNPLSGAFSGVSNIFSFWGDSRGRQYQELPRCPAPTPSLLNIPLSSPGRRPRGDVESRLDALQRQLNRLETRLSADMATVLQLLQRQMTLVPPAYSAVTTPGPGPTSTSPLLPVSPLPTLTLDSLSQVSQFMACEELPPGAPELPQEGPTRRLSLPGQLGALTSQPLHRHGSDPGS
row,Structure (SMILES),"hERG current change (%, negative = inhibition) at 10uM"
1,CCn1cc(C(=O)N2CCN(c3ccccc3OC)CC2)c2cc(OC)c(OC)cc2c1=O,-1.96%
2,CC(=O)c1cccc(CN2CCC(n3nccc3NC(=O)CCCc3ccccc3)CC2)c1,-37.8%
3,CC(=O)N1c2ccc(N=Cc3cc(Br)cc(Br)c3O)cc2CC1C (stereo not shown),2.6%
4,Cc1ccc(S(=O)(=O)N2CCN(C(=O)COc3ccc(C)nc3[N+](=O)[O-])CC2)c(C)c1,-61%
5,Cc1nn(C)c2ncc(C(N)=O)c(Oc3ccc(Cl)cc3)c12,7.24%
6,O=C1CC(N2CCC(n3c(=O)[nH]c4ccccc43)CC2)C(=O)N1Cc1ccccc1 (stereo not shown),-21.4%
7,OC1(c2ccc3c(c2)OCO3)CCN(Cc2ccccn2)CC1,-6.96%
8,Cc1ccccc1NC(=O)c1ccc2ccccc2c1,-8.12%
9,Cc1c(C(=O)Nc2ccc(OCc3ccccc3)cc2)cccc1[N+](=O)[O-],-0.125%
10,COCCCn1c(SCC(=O)Nc2ccc(C(=O)OC)cc2)nc2ccccc2c1=O,-25.6%
11,CCN(Cc1ccccc1)C(=O)CCc1nc(-c2ccc(C)cc2)no1,-12.1%
12,CS(=O)(=O)N(CC(=O)NCc1ccc(Cl)cc1)C1CCCCC1,-26.1%
13,O=C(Nc1ccc(N2CCOCC2)c(Cl)c1)c1cccc(F)c1,-21.2%
14,CCOC(=O)C1(CCCc2ccccc2)CCN(C(=O)CCOC)CC1,-46.8%
15,COc1ccccc1NC(=O)CSc1nnc(-c2ccoc2C)n1C,-1.59%
16,Cc1nn(CC(=O)NC2(C#N)CCCCC2)c(C)c1[N+](=O)[O-],3.09%
17,COc1ccc(/C=N/n2c(-c3n[nH]c4c3CCC4)n[nH]c2=S)c(OC)c1OC,20.7%
18,O=C(N/N=C\c1ccc([N+](=O)[O-])o1)C1COc2ccccc2O1 (stereo not shown),-67.4%
19,CN1CCN(CCOc2ccc(Cl)c(Cl)c2)CC1.O=C(O)C(=O)O,-22.3%
20,O=C(O)c1ccccc1C(=O)c1ccc(Oc2ccccc2)cc1,8.12%

row,Structure (SMILES),"hERG current change (%, negative = inhibition) at 10uM"
1,C/C(=N\NC(=O)c1ccccc1O)c1ccc(NC(=O)c2ccccc2)cc1,15.3%
2,CCn1c(=O)c2sccc2n2c(CCCC(=O)NCCc3ccc(S(N)(=O)=O)cc3)nnc12,-4.96%
3,O=C(NC(=S)NC1CCCCC1)c1ccccc1,1.5%
4,COc1cccc(CNC(=O)CCC2CCCN(C/C=C/c3ccccc3OC)C2)c1 (stereo not shown),-68.5%
5,Cc1cccc(-c2nc3c(c(=O)c4ccccc4n3C)c(=O)n2-c2ccccc2)c1,14%
6,COc1ccc(N2CCN(C(=O)COc3ccc4c(C)cc(=O)oc4c3)CC2)cc1,-16.5%
7,COc1ccc(Cl)cc1NC(=O)CN(C)C(=O)c1ccc(N2CCCCC2)c([N+](=O)[O-])c1,-18.8%
8,CCN(CC)c1cc(NCCO)c([N+](=O)[O-])c2nonc12,-25.1%
9,Cc1ccc(S(=O)(=O)N2CCC(=O)N(CCOCc3ccc(Cl)cc3)CC2)cc1,-60.1%
10,Cc1ccc2c(c1)c(=O)c1c3n2CCN(CC2CO2)C3CC1 (stereo not shown),4.27%
11,O=C(Nc1cccnc1)c1cc(S(=O)(=O)N2CCOCC2)ccc1Br,-35.8%
12,CCOC(=O)C1=C(COC(=O)c2ncc(Cl)c(Cl)c2Cl)NC(=O)NC1C (stereo not shown),-60.6%
13,COCCNc1nc2c(c(=O)n(Cc3ccccc3F)c(=O)n2C)n1C,-15.8%
14,O=C(O)c1ccc([N+](=O)[O-])c(CS(=O)(=O)c2ccc(Cl)cc2)c1,6.82%
15,O=C1COc2ccc(C(=O)COC(=O)Cc3ccc(F)cc3)cc2N1,-23.8%
16,COc1ccccc1C(=O)NCCC(=O)N1CCN(c2cccc(C(F)(F)F)c2)CC1,-21.7%
17,COc1ccccc1NC(=O)CSc1nnc(COc2ccc(Cl)cc2)n1Cc1ccco1,-12.7%
18,Cl.Clc1ccc(CN2C3=NCCCN3c3ccccc32)c(Cl)c1,-66%
19,COc1ccc(OC)c(-n2c(CNC3CCN(Cc4ccccc4)CC3)nc3ccccc3c2=O)c1,-76.6%
20,C=CC(=O)N1c2ccccc2Sc2ccc(NC(=O)OCC)cc21,0.408%
